Values joined by “and” are separate entries in the source; they are usually repeats but may differ in a detail not shown here. Equal values may be shown once. Inconclusive results are not listed. Entries that show only a call come without a potency. The source holds several records for some structures; these can differ, active in one and inactive in another. Active and inactive are the calls of the source. Calls follow the shape of the full dose curve. Numbered stars: 1 amine (or outer) side, 2 acyl side, 3 side chain; on linkers, the order of the positions; unused ones are H or OH. Bridge positions count the residues as written; N and C are the ends. Square brackets hold non-standard residues; d marks the D form. Peptide text beside a SMILES is read from it. I, II: the chains in the order shown. Actinocin(9to1) = Cc1c2oc3c(C)ccc(C(=O)[*:1])c3nc-2c(C(=O)[*:2])c(N)c1=O; NMeV = CN[C@H](C(=O)O)C(C)C; Sar = CNCC(=O)O
Assay: Nuclear factor erythroid 2-related factor 2/antioxidant responsive element (Nrf2/ARE) small molecule agonists: luciferase reporter gene qHTS assay in human keratinocytes (AID 1919969); also: nearly all actives have a fitted effect of over 35% in size
Conditions: KeratinoSens HaCaT ARE-luciferase, luminescence, 24 h; series mostly up to 92.4 µM
Text: National Center for Advancing Translational Sciences [NCATS]
Division of Preclinical Innovation [DPI]
U.S. Environmental Protection Agency [EPA]
National Institutes of Environmental Health Sciences [NIEHS]
National Toxicology Program [NTP]
U.S. Food and Drug Administration [FDA]
Oxidative stress has been implicated in the pathogenesis of a variety of diseases ranging from cancer to neurodegeneration. The antioxidant response element (ARE) signaling pathway plays an important role in the amelioration of oxidative stress. The KeratinoSens (Givaudan, Switzerland) is an in vitro test method which quantifies luciferase induction as a measure of activation of Keap1-Nrf2-antioxidationt/electrophile response element (ARE) dependant pathway in HaCaT human keratinocytes stably transfected with a selectable plasmid. The KeratinoSens assay is a cell-based assay with a reporter cell line to detect potential skin sensitizers by their ability to induce the Nrf2/ARE-response. The activation of the report gene under culture conditions can be detected by ONE-Glo Luciferase Assay System (Promega, Madison, WI). This cell line has been used to screen the Tox21 10K compound library to identify agonists that induce oxidative stress. The cytotoxicity of the Tox21 compound library against the KS-ARE cell line was tested in parallel by measuring the cell viability using CellTiter- Fluor assay system (Promega, Madison, WI) in the same wells.
HaCaT derived cell line KeratinoSens were dispensed at 1,500 cells/5uL/well in 1536-well white wall/solid bottom plates using a Multidrop Combi (ThermoFisher Scientific, Waltham, MA) dispenser. After the assay plates were incubated at 37 C/5% CO2 for 5 h, 23 nL of compounds dissolved in DMSO, positive controls or DMSO only was transferred to the assay plate by a pintool workstation (Kalypsys, San Diego, CA). The plates were incubated at 37 C/5% CO2 for 23 h, followed by addition of 1uL/well of CellTiter-Fluor reagent into the assay plates using a Flying Reagent Dispenser (Aurora Discovery, San Diego, CA) for cell viability readout that measures cytotoxicity. After 1 h incubation at 37 C/5% CO2 the fluorescence intensity was measured using a ViewLux (PerkinElmer, Shelton, CT) plate reader. Then 4uL/well of One-Glo were added using a Flying Reagent Dispenser. After the plates were incubated at room temperature for 30 min, the luminescence intensity in the assay plates was measured using ViewLux plate reader.
Potency is read from the fitted curve at half-maximal effect.

SMILES	Potency	activity, positive = activation
Cc1c2oc3c(C)ccc(C(=O)N[C@@H]4C(=O)N[C@H](C(C)C)C(=O)N5CCC[C@H]5C(=O)N(C)CC(=O)N(C)[C@@H](C(C)C)C(=O)O[C@@H]4C)c3nc-2c(C(=O)N[C@@H]2C(=O)N[C@H](C(C)C)C(=O)N3CCC[C@H]3C(=O)N(C)CC(=O)N(C)[C@@H](C(C)C)C(=O)O[C@@H]2C)c(N)c1=O (I: T[dV]P[Sar][NMeV] / II: T[dV]P[Sar][NMeV]; ester I:1-I:C, II:1-II:C; linker I:N-II:N via Actinocin(9to1))	inactive and 42.2 nM (active)	
Cc1ccc2oc(=O)ccc2c1	inactive	
CC1=CC(C)C(C=O)CC1 (stereo not given)	inactive	
COC(=O)Cc1cccc2ccccc12	inactive	
O=C(Cl)c1ccccc1[N+](=O)[O-]	inactive	
CC(COCC(C)OC(=O)c1ccccc1)OC(=O)c1ccccc1 (stereo not given)	inactive	
C[N+]1([O-])CCOCC1	inactive	
c1ccc2cnncc2c1	inactive	
CC(=O)C1(C)CC2=C(CCCC2(C)C)CC1C (stereo not given)	inactive	
COC(OC)OC	inactive	
CS(C)(=O)=O	inactive	
Nc1cc(=O)[nH]c(N)n1	inactive	
BrC1CCC(Br)C(Br)CCC(Br)C(Br)CCC1Br (stereo not given)	9.65 µM (active) and 16.3 µM (active)	
CNC(=O)[C@H]1O[C@@H](n2cnc3c(NCc4cc(Cl)ccc4OCc4cc(C)no4)ncnc32)[C@H](O)[C@@H]1N	inactive	
Nc1ccc(NCCO)c([N+](=O)[O-])c1	inactive	
C=CCCCCCCCCCCCCCCCC		1.31% [at 8.39 µM] (inactive)
CC1(C)[C@@H]2CC[C@@]1(C)[C@H](O)C2	inactive	
N=C(N=C(N)N)N1CCOCC1	inactive	
C=C1C[C@H]2[C@@H]3C=C(C)C4=CC(=O)CC[C@]4(C)[C@H]3CC[C@]2(C)[C@@]1(OC(C)=O)C(C)=O	inactive	
CCCC(=O)OCc1ccccc1	inactive	

SMILES	Potency	activity, positive = activation
C=C(c1ccc(C(=O)O)cc1)c1cc2c(cc1C)C(C)(C)CCC2(C)C	inactive	
Cc1ccc(C(=O)c2cc(O)c(O)c([N+](=O)[O-])c2)cc1	inactive	
O=CC1CC=CCC1 (stereo not given)	inactive	
N#Cc1ccc(C2CCCc3cncn32)cc1 (stereo not given)	inactive	
CCCCCCCC/C=C\CCCCCCCC(N)=O	inactive	
O=C1CC2CC1C1CCCC21 (stereo not given)	inactive	
COC(=O)Nc1nc2ccc(S(=O)c3ccccc3)cc2[nH]1 (stereo not given)	inactive and 13.3 µM (active)	
Nc1ccc(O)cc1	28.4 µM (active)	
CC(=O)[C@@]1(O)CC[C@H]2[C@@H]3CCC4=CC(=O)CC[C@]4(C)[C@H]3CC[C@@]21C	inactive	
CC(=O)SC[C@@H](C)C(=O)N1CCC[C@H]1C(=O)N[C@@H](Cc1ccccc1)C(=O)O	inactive	
C/C(=C(\CCO)SS/C(CCO)=C(\C)N(C=O)Cc1cnc(C)nc1N)N(C=O)Cc1cnc(C)nc1N	inactive	
Cc1cc(O)cc(C)c1Cl	inactive	
O=C1CCCCCCCCCCCCCCCO1	inactive	
ClC(c1ccccc1)(c1ccccc1)c1ccccc1	inactive	
CC(C)(C)C(=O)C1C(=O)c2ccccc2C1=O	inactive	
SCCSCCS	inactive	
CC(=O)N[C@H]1[C@H]([C@H](O)[C@H](O)CO)OC(C(=O)O)=C[C@@H]1N=C(N)N	inactive	
N=c1nc(N2CCCCC2)cc(N)n1O	inactive	
CCOCCOC(=O)/C=C/c1ccc(OC)cc1	inactive	
CC(C)(CC(=O)O)C(=O)O	inactive	
